Laboratory results published in PubChem BioAssay (EPA / NIEHS).
Several values for one entry are separate records, joined by “and”; a condition that tells them apart may be missing. Equal values may be shown once. More than one record can exist for a structure, and the calls need not agree. Activity calls are given as the source filed them. How the source made its calls: active means hit-call score of the fitted dose curve at least 0.9, where 1 is the maximum; inactive means score below 0.9.

Assay: BSK_3C_VCAM1: BioMAP Diversity Plus: 3C Assay for Vascular cell adhesion molecule 1 (VCAM1) Biomarker Activity (AID 2282999)
Details: BioMAP 3C HUVEC, VCAM1 ELISA, cytokine-stimulated; actives raise or lower the signal
Description: BSK_3C is a cell-based, multiplexed-readout assay that uses umbilical vein endothelium, a human vascular primary cell, with measurements taken at 24 hours after chemical dosing in a 96-well plate.BSK_3C_VCAM1 is an assay component measured in the BSK_3C assay. It measures VCAM-1 antibody related to regulation of gene expression using ELISA technology.Data from the assay component BSK_3C_VCAM1 was analyzed into 1 assay endpoint. This assay endpoint, BSK_3C_VCAM1, was analyzed with bidirectional fitting relative to DMSO as the negative control and baseline of activity. Using a type of binding reporter, gain or loss-of-signal activity can be used to understand changes in the signaling as they relate to the gene VCAM1. Furthermore, this assay endpoint can be referred to as a primary readout, because this assay has produced multiple assay endpoints where this one serves a signaling function. To generalize the intended target to other relatable targets, this assay endpoint is annotated to the cell adhesion molecules intended target family, where the subfamily is Immunoglobulin CAM.
The levels of cell surface (or secreted, indicated by the prefix "s") biomarker endpoints were measured by ELISA. Overt cytotoxicity to cells in confluent adherent cultures (all systems other than the BT system) was assessed by measuring total protein levels using sulforhodamine B (SRB) staining in parallel cultures at the time of biomarker measurements, indicated as SRB endpoints. For proliferation assays for adherent cell types, individual cell types are cultured at sub-confluence and relative cell numbers quantified by SRB staining at time points optimized for each system (48 h: 3C and CASM3C systems; 72 h: BT and HDF3CGF systems; 96 h: SAg system). SRB was performed by staining cells with 0.1% SRB after fixation with 10% TCA and reading wells at 560 nm.Viability and proliferation of PBMC (T cells) was quantified by Alamar Blue reduction for the SAg and BT systems. For PBMC viability (referred to as PBMC Cytotoxicity within the assay endpoint names), cells were plated (75,000/well in a 96-well plate) and then chemical samples added for 1 h before addition of activators, SEB and TSST-1 (20 ng/mL final concentration each). Cells were incubated for 90 h. Then, Alamar Blue (20 uL/well) (Invitrogen, Cat DAL1100) was added for 6 h, and the plates were read with a fluorescence microplate reader at 546/580 nm (excitation/emission). For PBMC proliferation, cells were plated and activated as above but incubated for only 16 h prior to addition of Alamar Blue. Plates were read after 6 h.

Row | Structure (SMILES) | outcome | AC50
1 | CC(C)CCCCCCOC(=O)CCCCC(=O)OCCCCCCC(C)C | inactive | 
2 | Cc1oc(-c2ccccc2)nc1CCOc1ccc(C[C@H](Nc2ccccc2C(=O)c2ccccc2)C(=O)O)cc1 |  | 33.1 µM (active)
3 | CCCOC(=O)c1ccc(O)cc1 | inactive | 
4 | ClC1=C(Cl)C(Cl)(Cl)C(Cl)=C1Cl |  | 5.82 µM (active)
5 | CC(C)(C)c1cc(C(C)(C)C)c(O)c(C(C)(C)C)c1 | inactive | 
6 | CCCCCCCCOC(=O)CCCCCCCCC(=O)OCCCCCCCC | inactive | 
7 | COc1ccc([N+](=O)[O-])cc1N | inactive | 
8 | OCCC(F)(F)C(F)(F)C(F)(F)C(F)(F)C(F)(F)C(F)(F)C(F)(F)C(F)(F)F | inactive | 30 µM (active) and 21.8 µM (active)
9 | C#C[C@]1(O)CC[C@H]2[C@@H]3CCC4=CC(=O)CC[C@@H]4[C@H]3CC[C@@]21C | inactive | 
10 | CCCCCCCCCCCCc1ccccc1S(=O)(=O)O | inactive | 
11 | CC#C[C@]1(O)CC[C@H]2[C@@H]3CCC4=CC(=O)CCC4=C3[C@@H](c3ccc(N(C)C)cc3)C[C@@]21C |  | 32.2 µM (active)
12 | CC(O)CO (stereo not given) | inactive | 
13 | OC1CCCCC1 | inactive | 
14 | CCCCCCCC(=O)O | inactive | 
15 | O=[N+]([O-])c1ccc(O)cc1 | inactive | 
16 | CC[C@H](C)[C@@H](C(=O)O)n1sc2ccccc2c1=O | inactive | 
17 | Oc1cc2ccccc2c2ccccc12 |  | 8.07 µM (active)
18 | CN1CCC[C@H]1c1cccnc1 | inactive | 
19 | CC(C)(C)c1cccc(C(C)(C)C)c1O | inactive | 
20 | CC(C)(C)c1ccc(O)c(C(C)(C)C)c1 |  | 12.4 µM (active)

Row | Structure (SMILES) | outcome | AC50
21 | NC(=O)N1C(=O)C(C(=O)c2cc(Cl)cs2)c2cc(F)c(Cl)cc21 (stereo not given) | inactive | 
22 | CCCCC(CC)COC(=O)CCCCC(=O)OCC(CC)CCCC (stereo not given) | inactive | 
23 | O=c1c(-c2ccc(O)cc2)coc2cc(O)ccc12 | inactive | 
24 | NC(=O)N(O)[C@@H]1C=C[C@H](Oc2cccc(Oc3ccc(F)cc3)c2)C1 | inactive | 
25 | CCOC(=O)CC(O)(CC(=O)OCC)C(=O)OCC | inactive | 
26 | COCC(C)O (stereo not given) | inactive | 
27 | CC(=O)NC1(c2cccc(F)c2)CCN(CC[C@@]2(c3ccc(Cl)c(Cl)c3)CN(c3ccccc3)C(=O)CO2)CC1 |  | 24.2 µM (active)
28 | c1ccc2c(c1)ccc1ccccc12 | inactive | 
29 | OC1CCC(C2CCCCC2)CC1 (stereo not given) | inactive | 
30 | O=C(O)Cc1cc(I)c(Oc2cc(I)c(O)c(I)c2)c(I)c1 | inactive | 
31 | C=C(C)C(=O)OCCC(F)(F)C(F)(F)C(F)(F)C(F)(F)C(F)(F)C(F)(F)F | inactive | 
32 | CCCCCCCCC(=O)O | inactive | 
33 | CCC(C)(C)C1CCC(O)CC1 (stereo not given) | inactive | 
34 | CCCCCCC(=O)O | inactive | 
35 | CCc1nn(C2CCCCC2)c2cc(C3(C#N)CCC(C(=O)O)CC3)ccc12 (stereo not given) |  | 4 µM (active)
36 | O=C(O)c1ccccc1C(c1ccc(O)cc1)c1ccc(O)cc1 | inactive | 
37 | CCCCCCCCCCCCCCCS(=O)(=O)Oc1ccccc1 | inactive | 
38 | C[C@@H]1C[C@H]2[C@@H]3CCC4=CC(=O)C=C[C@]4(C)[C@@]3(F)[C@@H](O)C[C@]2(C)[C@@]1(O)C(=O)COP(=O)(O)O | inactive | 
39 | c1ccc2cc3c(ccc4ccccc43)cc2c1 | inactive | 
